Test results taken from the supplement of paper PMC10849652.
The full data set covers some 7,900 targets. This sample favours those with a hit. About 0.6% of all pairs of compound and target were hits.

compound: CCCS(=O)(=O)Nc1ccc(F)c(C(=O)c2c[nH]c3ncc(Cl)cc23)c1F; experiment: log2 fold change, soluble protein after heating vs DMSO (PISA); higher = thermal stabilisation; K562 cells, 10 uM, 30 min; active = over 0.2 and 3.5 SD of the protein, either way, in both replicates (recomputed)
In short: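 For each measurement, 10 μM compound was applied for 30 min to K562 cells at 2×10^6 cells/mL. Aliquots were heated for 3 min across 48°C-58°C, pooled, and extracted in PBS with 0.5% NP-40 at 4°C; the supernatant after 21,000xg for 90 min was soluble protein. This was quantified by TMTpro 16plex LC-MS/MS with channel sums equalised, and thermal stability was reported relative to control samples from duplicates, on a log2 fold-change scale.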

Sequence of UniProt O00408 (O00408 whole entry, looked up): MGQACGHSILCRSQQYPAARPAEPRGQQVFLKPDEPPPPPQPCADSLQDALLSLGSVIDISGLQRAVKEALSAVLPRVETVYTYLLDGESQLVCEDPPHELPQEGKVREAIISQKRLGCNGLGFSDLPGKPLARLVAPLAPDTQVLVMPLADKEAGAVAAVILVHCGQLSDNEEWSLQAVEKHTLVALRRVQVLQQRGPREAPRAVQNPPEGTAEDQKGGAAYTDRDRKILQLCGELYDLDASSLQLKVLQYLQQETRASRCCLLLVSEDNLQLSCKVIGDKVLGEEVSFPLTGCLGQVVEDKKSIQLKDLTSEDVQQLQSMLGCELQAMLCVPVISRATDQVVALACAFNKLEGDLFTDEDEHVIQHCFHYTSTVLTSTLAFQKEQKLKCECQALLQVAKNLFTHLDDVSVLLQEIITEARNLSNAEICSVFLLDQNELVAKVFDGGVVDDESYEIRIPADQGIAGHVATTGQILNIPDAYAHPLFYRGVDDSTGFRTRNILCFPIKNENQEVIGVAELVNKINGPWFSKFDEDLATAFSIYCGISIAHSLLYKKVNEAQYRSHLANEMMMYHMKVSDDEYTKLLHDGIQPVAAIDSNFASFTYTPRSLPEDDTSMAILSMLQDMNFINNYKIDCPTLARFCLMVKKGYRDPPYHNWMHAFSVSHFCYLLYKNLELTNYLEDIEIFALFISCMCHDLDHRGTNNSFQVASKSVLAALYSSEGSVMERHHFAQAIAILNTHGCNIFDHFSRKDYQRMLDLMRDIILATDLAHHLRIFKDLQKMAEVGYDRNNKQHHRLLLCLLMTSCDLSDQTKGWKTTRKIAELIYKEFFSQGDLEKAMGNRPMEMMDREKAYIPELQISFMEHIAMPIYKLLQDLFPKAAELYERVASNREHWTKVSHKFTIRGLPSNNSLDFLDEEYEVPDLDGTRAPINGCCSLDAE
Sequence of UniProt Q15185 (Q15185 whole entry, looked up): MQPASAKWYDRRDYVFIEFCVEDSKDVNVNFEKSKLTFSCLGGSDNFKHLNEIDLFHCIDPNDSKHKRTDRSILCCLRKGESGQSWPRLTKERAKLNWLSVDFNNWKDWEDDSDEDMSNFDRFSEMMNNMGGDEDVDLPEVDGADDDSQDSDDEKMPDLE
Sequence of UniProt Q6L8Q7 (Q6L8Q7 whole entry, looked up): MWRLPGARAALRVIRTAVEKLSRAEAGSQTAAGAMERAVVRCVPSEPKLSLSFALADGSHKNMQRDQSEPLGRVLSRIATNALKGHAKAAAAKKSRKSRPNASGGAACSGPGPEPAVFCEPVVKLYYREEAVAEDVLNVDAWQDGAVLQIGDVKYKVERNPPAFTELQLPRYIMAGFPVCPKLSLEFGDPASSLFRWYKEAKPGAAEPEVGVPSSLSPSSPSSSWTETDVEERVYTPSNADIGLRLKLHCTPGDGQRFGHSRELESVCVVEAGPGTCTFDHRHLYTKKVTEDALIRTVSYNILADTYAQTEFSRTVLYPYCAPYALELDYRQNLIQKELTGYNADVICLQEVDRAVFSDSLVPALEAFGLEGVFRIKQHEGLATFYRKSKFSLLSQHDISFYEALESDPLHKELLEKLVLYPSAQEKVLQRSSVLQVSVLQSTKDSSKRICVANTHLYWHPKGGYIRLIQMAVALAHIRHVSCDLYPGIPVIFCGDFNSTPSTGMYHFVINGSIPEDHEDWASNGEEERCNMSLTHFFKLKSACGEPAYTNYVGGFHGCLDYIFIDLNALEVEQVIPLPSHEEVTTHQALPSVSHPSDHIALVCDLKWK
Sequence of UniProt Q8NCC3 (Q8NCC3 whole entry, looked up): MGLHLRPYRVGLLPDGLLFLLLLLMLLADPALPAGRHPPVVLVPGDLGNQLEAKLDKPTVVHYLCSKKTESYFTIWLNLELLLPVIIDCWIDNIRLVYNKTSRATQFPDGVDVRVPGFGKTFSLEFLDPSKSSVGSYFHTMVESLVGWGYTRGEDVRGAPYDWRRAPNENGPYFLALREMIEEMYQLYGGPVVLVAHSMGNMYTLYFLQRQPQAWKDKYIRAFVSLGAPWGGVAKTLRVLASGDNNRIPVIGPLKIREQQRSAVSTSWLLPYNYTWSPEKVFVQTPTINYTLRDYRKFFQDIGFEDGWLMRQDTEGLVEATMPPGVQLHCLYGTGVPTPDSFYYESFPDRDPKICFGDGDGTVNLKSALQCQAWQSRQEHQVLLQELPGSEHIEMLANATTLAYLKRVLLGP
Sequence of UniProt O15530 (O15530 whole entry, looked up): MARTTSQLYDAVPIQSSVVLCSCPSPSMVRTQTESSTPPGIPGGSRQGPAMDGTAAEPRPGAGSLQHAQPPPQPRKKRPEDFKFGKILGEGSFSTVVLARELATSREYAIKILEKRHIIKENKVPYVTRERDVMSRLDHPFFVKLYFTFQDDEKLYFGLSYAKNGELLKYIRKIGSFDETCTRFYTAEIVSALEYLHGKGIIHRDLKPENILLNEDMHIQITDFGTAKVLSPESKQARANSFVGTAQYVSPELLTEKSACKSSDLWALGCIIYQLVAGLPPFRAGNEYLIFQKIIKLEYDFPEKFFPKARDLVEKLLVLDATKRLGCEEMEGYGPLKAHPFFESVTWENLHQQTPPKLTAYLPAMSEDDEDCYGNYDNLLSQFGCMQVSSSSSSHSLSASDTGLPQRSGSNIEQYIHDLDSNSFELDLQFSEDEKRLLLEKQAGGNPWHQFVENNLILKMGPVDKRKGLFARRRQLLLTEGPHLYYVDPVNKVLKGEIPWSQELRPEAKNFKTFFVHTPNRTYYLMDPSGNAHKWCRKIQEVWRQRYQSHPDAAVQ
Sequence of UniProt Q9H814 (Q9H814 whole entry, looked up): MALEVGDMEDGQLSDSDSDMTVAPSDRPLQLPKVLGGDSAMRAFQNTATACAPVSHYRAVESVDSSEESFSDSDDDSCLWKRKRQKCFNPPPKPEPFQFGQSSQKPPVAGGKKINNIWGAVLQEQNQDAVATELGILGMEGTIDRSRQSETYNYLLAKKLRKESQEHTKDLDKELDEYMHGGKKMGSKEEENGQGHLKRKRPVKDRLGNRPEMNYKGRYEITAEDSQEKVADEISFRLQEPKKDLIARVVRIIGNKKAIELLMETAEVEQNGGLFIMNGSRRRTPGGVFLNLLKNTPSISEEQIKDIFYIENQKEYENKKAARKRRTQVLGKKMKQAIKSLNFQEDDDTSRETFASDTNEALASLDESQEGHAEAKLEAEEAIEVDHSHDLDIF
Sequence of UniProt Q8N4L2 (Q8N4L2 whole entry, looked up): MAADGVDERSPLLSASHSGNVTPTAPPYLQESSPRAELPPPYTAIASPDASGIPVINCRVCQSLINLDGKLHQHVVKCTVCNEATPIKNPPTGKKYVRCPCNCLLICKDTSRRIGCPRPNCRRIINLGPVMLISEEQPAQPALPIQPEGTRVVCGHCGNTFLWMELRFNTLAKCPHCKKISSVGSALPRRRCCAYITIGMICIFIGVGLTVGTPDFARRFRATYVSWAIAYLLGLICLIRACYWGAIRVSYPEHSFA
Sequence of UniProt P62195 (P62195 whole entry, looked up): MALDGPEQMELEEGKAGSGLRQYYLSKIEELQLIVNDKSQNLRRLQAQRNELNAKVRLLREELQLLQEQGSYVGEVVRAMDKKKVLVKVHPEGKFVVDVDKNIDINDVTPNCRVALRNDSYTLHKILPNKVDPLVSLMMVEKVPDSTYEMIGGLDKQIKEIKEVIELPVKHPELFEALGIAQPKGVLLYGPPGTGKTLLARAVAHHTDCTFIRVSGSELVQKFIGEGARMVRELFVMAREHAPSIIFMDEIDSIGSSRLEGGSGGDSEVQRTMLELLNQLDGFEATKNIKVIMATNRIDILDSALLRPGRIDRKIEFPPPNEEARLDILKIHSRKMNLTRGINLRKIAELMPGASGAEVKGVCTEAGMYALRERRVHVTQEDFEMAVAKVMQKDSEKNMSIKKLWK
Sequence of UniProt O60678 (O60678 whole entry, looked up): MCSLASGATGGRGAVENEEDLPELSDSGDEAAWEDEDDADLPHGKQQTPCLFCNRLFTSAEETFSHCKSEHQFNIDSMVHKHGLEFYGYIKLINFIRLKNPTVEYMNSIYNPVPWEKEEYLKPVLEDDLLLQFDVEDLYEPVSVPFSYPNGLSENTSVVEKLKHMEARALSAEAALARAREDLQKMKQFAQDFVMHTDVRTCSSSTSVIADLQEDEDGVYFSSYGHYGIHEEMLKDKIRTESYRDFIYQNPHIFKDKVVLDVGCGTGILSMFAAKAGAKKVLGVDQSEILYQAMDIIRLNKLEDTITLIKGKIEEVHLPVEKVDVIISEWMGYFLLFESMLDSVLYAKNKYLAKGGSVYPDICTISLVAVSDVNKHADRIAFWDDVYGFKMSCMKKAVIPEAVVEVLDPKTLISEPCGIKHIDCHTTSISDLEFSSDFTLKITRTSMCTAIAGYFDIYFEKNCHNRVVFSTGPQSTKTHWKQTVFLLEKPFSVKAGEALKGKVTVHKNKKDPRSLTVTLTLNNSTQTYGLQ
Sequence of UniProt O43395 (O43395 whole entry, looked up): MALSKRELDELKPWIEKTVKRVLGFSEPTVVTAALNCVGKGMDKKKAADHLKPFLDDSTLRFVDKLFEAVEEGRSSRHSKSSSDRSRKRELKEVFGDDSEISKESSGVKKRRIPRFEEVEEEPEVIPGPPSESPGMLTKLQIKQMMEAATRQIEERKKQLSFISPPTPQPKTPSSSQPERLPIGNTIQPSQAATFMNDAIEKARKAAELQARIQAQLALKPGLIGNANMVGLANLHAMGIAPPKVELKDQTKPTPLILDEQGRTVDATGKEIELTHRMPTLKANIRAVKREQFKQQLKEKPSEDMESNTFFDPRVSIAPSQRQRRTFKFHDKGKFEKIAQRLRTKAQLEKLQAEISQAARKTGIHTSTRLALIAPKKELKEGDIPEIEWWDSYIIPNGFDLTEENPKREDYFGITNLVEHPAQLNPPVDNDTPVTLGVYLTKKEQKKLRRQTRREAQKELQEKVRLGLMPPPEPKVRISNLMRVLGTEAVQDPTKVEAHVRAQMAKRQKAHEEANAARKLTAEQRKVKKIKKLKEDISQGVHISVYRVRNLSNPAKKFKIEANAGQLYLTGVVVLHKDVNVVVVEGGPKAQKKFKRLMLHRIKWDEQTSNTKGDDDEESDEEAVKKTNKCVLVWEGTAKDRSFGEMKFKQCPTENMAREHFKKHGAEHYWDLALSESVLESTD

log2 fold change, inactive:
PRPF40A (UniProt O75400) 0.02
PHAX (UniProt Q9H814) -0.019
PDPK1 (UniProt O15530) 0.003
PDE4DIP isoform 4 (UniProt Q5VU43) -0.01
PIR (UniProt O00625) 0.122
PSMC2 (UniProt P35998) -0.041
PEX16 isoform 2 (UniProt Q9Y5Y5) 0.089
PLEKHM2 (UniProt Q8IWE5) 0.124
PRIM1 (UniProt P49642) 0.1
PRPF31 (UniProt Q8WWY3) 0.087
PCNT (UniProt O95613) -0.103
PTGR2 (UniProt Q8N8N7) -0.021
PSMC5 (UniProt P62195) -0.053
PRKCA (UniProt P17252) 0.012
PRMT3 (UniProt O60678) 0.055
PARN (UniProt O95453) 0.043
PRKAA1 isoform 2 (UniProt Q13131) 0.008
PJA2 (UniProt O43164) -0.062
PRPF3 (UniProt O43395) 0.081
PITRM1 isoform 2 (UniProt Q5JRX3) -0.002
PLA2G15 (UniProt Q8NCC3) 0.001
PIP4K2B (UniProt P78356) 0.02
PDE2A (UniProt O00408) 0.036
PIP4P2 (UniProt Q8N4L2) 0.041
PRKCD (UniProt Q05655) 0.013
PLCB3 (UniProt Q01970) 0.045
POLR2B (UniProt P30876) 0.041
PPIL4 (UniProt Q8WUA2) 0
PCTP (UniProt Q9UKL6) 0.066
PDE12 (UniProt Q6L8Q7) 0.03
PPP1R12A (UniProt O14974) 0.073
PIP4P1 isoform 2 (UniProt Q86T03) -0.063
PDS5B (UniProt Q9NTI5) 0.32
PTGES3 (UniProt Q15185) 0.111
PLBD2 (UniProt Q8NHP8) 0.001
PRKAR1B (UniProt P31321) -0.038
PSMD2 (UniProt Q13200) -0.014
